Reference: the supplement of paper PMC12669032
A number with no mark means an inactive call.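 How the source made its calls: active = AUC reduced over 20% with Padj below 0.05 in at least 2 of 3 replicates; inactive = otherwise.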

Tests used:
Assay in all cases: growth AUC relative to DMSO control (median of replicates) (fraction); higher = more growth (less inhibition), active = hit call of the paper
Conditions in all cases: 20 µM; 24 h
[1] = test system: Akkermansia muciniphila
How it was run: (§1)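 Area under the growth curve was normalised to the plate median of solvent-only wells, or to row and column medians on the industrial chemical plate. Growth curves came from anaerobic gut bacterial monocultures in mGAM at 37 °C, seeded at OD600 0.05 with 20 µM compound (1% DMSO), and read at OD600 hourly for 24 h with the minimum OD set to 0. The value is the median of three biological replicates grown on separate days.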

[2] = test system: Bacteroides caccae
How it was run: as §1

[3] = test system: Bacteroides clarus
How it was run: as §1

[4] = test system: Bacteroides dorei
How it was run: as §1

[5] = test system: Bacteroides stercoris
How it was run: as §1

[6] = test system: Bacteroides thetaiotaomicron
How it was run: as §1

[7] = test system: Bacteroides uniformis
How it was run: as §1

[8] = test system: Bifidobacterium longum subsp. longum
How it was run: as §1

[9] = test system: Clostridium difficile
How it was run: as §1

[10] = test system: Collinsella aerofaciens
How it was run: as §1

[11] = test system: Coprococcus comes
How it was run: as §1

[12] = test system: Escherichia coli ED1a
How it was run: as §1

[13] = test system: Escherichia coli IAI1
How it was run: as §1

[14] = test system: Eubacterium rectale
How it was run: as §1

[15] = test system: Fusobacterium nucleatum subsp. animalis
How it was run: as §1

[16] = test system: Lactobacillus gasseri
How it was run: as §1

[17] = test system: Lactobacillus paracasei
How it was run: as §1

[18] = test system: Odoribacter splanchnicus
How it was run: as §1

[19] = test system: Parabacteroides distasonis
How it was run: as §1

[20] = test system: Parabacteroides merdae
How it was run: as §1

Row | Compound | growth AUC [1] | growth AUC [2] | growth AUC [3] | growth AUC [4] | growth AUC [5] | growth AUC [6] | growth AUC [7] | growth AUC [8] | growth AUC [9] | growth AUC [10] | growth AUC [11] | growth AUC [12] | growth AUC [13] | growth AUC [14] | growth AUC [15] | growth AUC [16] | growth AUC [17] | growth AUC [18] | growth AUC [19] | growth AUC [20]
1 | OC(Cc1ccccc1Cl)(Cn1[nH]cnc1=S)C1(Cl)CC1 (stereo not given) | 1.02 | 0.971 | 0.856 | 0.91 | 1.04 | 0.821 | 0.805 | 0.842 | 0.985 | 1.04 | 0.932 | 1.02 | 1.04 | 0.897 | 1.02 | 1.01 | 1.04 | 0.825 | 0.916 | 0.894
2 | OC(Cn1cncn1)(c1ccc(F)cc1)c1ccccc1F (stereo not given) | 0.876 | 0.976 | 0.971 | 0.988 | 1 | 0.98 | 0.999 | 1.21 | 1 | 0.985 | 0.975 | 1.04 | 0.98 | 0.958 | 1.02 | 0.962 | 0.909 | 0.979 | 1.01 | 0.995
3 | O=C(O)c1ccc(Cl)nc1 | 0.953 | 0.985 | 1.02 | 0.985 | 1.08 | 1.01 | 1.04 | 0.902 | 1.03 | 0.999 | 0.946 | 1.01 | 0.967 | 1.05 | 1.1 | 1.15 | 0.974 | 0.968 | 1.02 | 1.01
4 | CCNc1nc(NC(C)C)[nH]c(=O)n1 | 0.993 | 1 | 1.02 | 1.04 | 0.998 | 1 | 1.07 | 0.962 | 1.05 | 1.02 | 0.992 | 1.03 | 1.05 | 0.992 | 1.06 | 1.03 | 0.963 | 0.994 | 1.02 | 1
5 | Cc1[nH]c(=O)n(C(C)(C)C)c(=O)c1Cl | 1.07 | 1 | 0.993 | 0.96 | 0.979 | 1 | 0.981 | 0.978 | 0.997 | 0.924 | 0.999 | 0.983 | 0.942 | 1.01 | 0.978 | 0.927 | 1.06 | 1.02 | 0.968 | 0.995
6 | c1ccc(-c2ccccc2)cc1 | 1.09 | 0.985 | 1.03 | 0.967 | 1.22 | 0.969 | 1.01 | 1.03 | 0.948 | 0.963 | 0.991 | 1.03 | 1.01 | 1.09 | 1.1 | 0.94 | 0.749 | 0.945 | 1.04 | 0.998
7 | CCOP(=O)(OCC)Oc1ccc(S(C)(=O)=O)cc1 | 1.01 | 0.99 | 0.995 | 1.01 | 0.937 | 0.997 | 1.03 | 1.04 | 0.991 | 1.01 | 1.01 | 0.98 | 0.977 | 1.13 | 0.996 | 1 | 0.976 | 1 | 1.11 | 1.03
8 | CCOP(=O)(OCC)O/C(=C/Br)c1ccc(Cl)cc1Cl | 1.06 | 0.94 | 0.952 | 0.948 | 0.879 | 0.89 | 0.821 | 0.991 | 0.978 | 1.06 | 1.01 | 0.976 | 0.973 | 1.04 | 0.996 | 0.976 | 0.996 | 1.02 | 0.547 (active) | 0.898
9 | CCCC1COC(Cn2cncn2)(c2ccc(Cl)cc2Cl)O1 (stereo not given) | 1.02 | 0.952 | 0.912 | 0.945 | 0.854 | 0.902 | 0.871 | 0.97 | 0.956 | 0.981 | 0.941 | 0.979 | 0.972 | 0.545 (active) | 1 | 0.968 | 0.936 | 0.977 | 0.837 | 0.855
10 | CCO/N=C(\CC)C1=C(O)CC(c2c(C)cc(C)cc2C)CC1=O (stereo not given) | 1.1 | 0.821 | 1 | 0.999 | 0.97 | 0.986 | 0.962 | 1.05 | 0.969 | 0.943 | 1 | 0.992 | 0.978 | 1.07 | 1.05 | 0.875 | 0.969 | 1.07 | 0.995 | 0.909
11 | CN(C(=O)COc1nc2ccccc2s1)c1ccccc1 | 1.06 | 0.925 | 1.03 | 0.956 | 1.26 | 0.96 | 0.934 | 1.12 | 0.982 | 1.01 | 1.01 | 1.02 | 0.952 | 1 | 1.1 | 1.13 | 1.02 | 0.934 | 0.948 | 0.998
12 | O=S(=O)(c1ccc(Cl)cc1)c1cc(Cl)c(Cl)cc1Cl | 1.07 | 0.921 | 0.935 | 0.91 | 0.931 | 0.952 | 0.903 | 1.04 | 0.963 | 0.945 | 0.987 | 0.98 | 0.99 | 0.926 | 0.9 | 0.99 | 0.731 | 1.01 | 0.971 | 0.984
13 | COP(=S)(OC)Oc1ccc([N+](=O)[O-])c(Cl)c1 | 1.04 | 0.99 | 0.973 | 0.972 | 0.973 | 0.993 | 0.943 | 1.01 | 0.961 | 0.958 | 0.95 | 0.97 | 0.984 | 1.18 | 0.975 | 0.893 | 0.974 | 0.876 | 0.921 | 0.932
14 | CN1COCN(Cc2cnc(Cl)s2)/C1=N/[N+](=O)[O-] | 0.919 | 1 | 0.976 | 0.932 | 1.03 | 0.999 | 0.988 | 0.984 | 1.01 | 1.02 | 0.965 | 0.987 | 0.97 | 0.953 | 0.958 | 1.04 | 0.913 | 0.999 | 0.991 | 0.994
15 | C/C(=N/Nc1nc(C)cc(C)n1)c1ccccc1C | 1.24 | 1.01 | 1.06 | 1 | 1.1 | 0.963 | 1.03 | 1.01 | 0.99 | 0.979 | 0.957 | 1.02 | 1.04 | 0.495 (active) | 1.16 | 0.994 | 1.1 | 0.666 | 1.07 | 1.07
16 | CCOP(=S)(OCC)SCS(=O)C(C)(C)C (stereo not given) | 0.905 | 0.997 | 1.02 | 0.944 | 1.08 | 1.02 | 0.989 | 1.02 | 1 | 0.987 | 1.05 | 1.04 | 1.01 | 1.01 | 1.07 | 0.959 | 0.754 | 1.04 | 1.01 | 1.01
